# NPR1 antag = blocks ANP-stimulated signaling of human Npr1 receptor; Potency, µM (doses to about 46.3 µM), for inactives: at the highest dose activity change, negative = inhibition, most hits filed as inhibitors; actives 1.6% (n = 76,000); P16066; HEK293 hNpr1 GloSensor cGMP, ANP-stimulated luminescence; calls by dose curve; also: % is scaled to controls: 0 for no effect and ±100 for the full control effect; nearly all actives have a fitted effect of over 60% in size
# Target sequence (P16066 whole entry, looked up): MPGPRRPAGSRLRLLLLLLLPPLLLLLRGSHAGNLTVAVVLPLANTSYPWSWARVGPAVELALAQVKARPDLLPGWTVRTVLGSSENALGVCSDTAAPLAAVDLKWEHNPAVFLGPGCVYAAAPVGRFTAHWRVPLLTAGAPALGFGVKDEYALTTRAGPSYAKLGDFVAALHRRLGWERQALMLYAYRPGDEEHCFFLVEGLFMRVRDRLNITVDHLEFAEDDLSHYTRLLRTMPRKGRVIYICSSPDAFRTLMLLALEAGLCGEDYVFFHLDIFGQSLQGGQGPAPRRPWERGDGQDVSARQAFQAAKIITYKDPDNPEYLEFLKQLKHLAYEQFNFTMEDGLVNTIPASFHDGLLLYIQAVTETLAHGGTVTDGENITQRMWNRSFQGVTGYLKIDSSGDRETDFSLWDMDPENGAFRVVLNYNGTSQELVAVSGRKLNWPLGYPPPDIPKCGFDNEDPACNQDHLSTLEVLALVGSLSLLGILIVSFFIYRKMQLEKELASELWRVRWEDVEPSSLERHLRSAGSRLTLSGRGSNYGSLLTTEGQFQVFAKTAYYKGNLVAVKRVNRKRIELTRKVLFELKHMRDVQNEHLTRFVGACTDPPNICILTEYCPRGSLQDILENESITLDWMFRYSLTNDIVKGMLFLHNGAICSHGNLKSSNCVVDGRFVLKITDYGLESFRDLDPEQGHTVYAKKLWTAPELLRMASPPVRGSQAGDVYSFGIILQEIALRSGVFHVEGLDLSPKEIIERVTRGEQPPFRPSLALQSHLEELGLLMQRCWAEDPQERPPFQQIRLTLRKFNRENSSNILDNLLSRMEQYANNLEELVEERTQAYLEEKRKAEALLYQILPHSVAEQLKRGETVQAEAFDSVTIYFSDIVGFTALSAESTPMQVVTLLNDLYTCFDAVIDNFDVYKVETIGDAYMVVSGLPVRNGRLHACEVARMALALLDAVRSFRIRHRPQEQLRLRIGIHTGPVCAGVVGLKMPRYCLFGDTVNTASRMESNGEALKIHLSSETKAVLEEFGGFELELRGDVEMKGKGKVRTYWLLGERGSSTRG
#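 HEK293 cells stably expressing human Npr1 and cGMP GloSensor pGS-40F, loaded 2 h with 2% GloSensor reagent, given compound 30 min at room temperature. Luminescence read before and 20 min after 0.1 nM hNppA.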
# 3T3 cytotox = kills NIH 3T3 cells | AID 1345082 | NIH 3T3 viability, CellTiter-Glo ATP luminescence, 48-72 h | actives 4.3% (n = 94,000) | Potency, µM (doses to about 96.7 µM), inactives show at the top dose activity change, negative = cytotoxicity, actives largely listed as inhibitors; also: % is scaled to controls: 0 for no effect and ±100 for the full control effect; nearly all actives have a fitted effect of over 55% in size
#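 Cytotoxicity was measured by CellTiter-Glo ATP luminescence after 48 or 72 h compound exposure at 37 °C. Mouse NIH 3T3 fibroblasts were seeded at 400 cells/well and dosed by 23 nL pin transfer.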
# HEK293 tox = kills HEK 293 cells | actives 6.6% (n = 94,000) | Potency, µM (doses to about 115 µM), for the others: at the top dose activity change, negative = cytotoxicity, actives largely listed as inhibitors | HEK 293 viability, ATP luminescence (CellTiter-Glo), 48-72 h; also: % is scaled to controls: 0 for no effect and ±100 for the full control effect; nearly all actives have a fitted effect of over 60% in size
#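 qHTS cytotoxicity; HEK 293, 250 cells/well; compound pinned; 48 or 72 hr, 37 degree Celsius, 5% CO2, 95% humidity; CellTiter-Glo, 10 min RT; luminescence (ATP).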
# FLuc inh-1 = Photinus pyralis luciferase inhibition; AID 1347043; actives 2.5% (n = 76,000); Potency, µM (series often up to 115 µM), hits mostly inhibitors; purified P. pyralis luciferase, luminescence, biochemical; P08659; also: % is scaled to controls: 0 for no effect and ±100 for the full control effect; nearly all actives have a fitted effect of over 65% in size
#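 Luminescence read by CCD imager after adding enzyme (10nM final) to wells holding compound, titrated in qHTS. Substrates 10uM each D-luciferin and ATP; buffer 50mM Tris acetate pH 7.5, 10mM Mg acetate, Tween-20, BSA.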
# FLuc SDR -ATP = binders stabilizing firefly luciferase, without ATP | shares compounds with FLuc inh-1 | Purified FLuc-C-HiBiT, Nano-Glo HiBiT luminescence, no ATP | Potency, µM (top dose mostly 32.7 µM), without a hit: top-dose activation (signal gain), usual class: activators | actives 7.8% (n = 1,300) | AID 1963318; also: nearly all actives have a fitted effect of over 55% in size
# FLuc SDR ATP = stabilizes firefly luciferase with ATP present; shares compounds with FLuc inh-1; purified FLuc-C-HiBiT + ATP, HiBiT complementation luminescence; Potency, µM (highest dose often 32.7 µM), for the others: at the highest dose activation (gain of signal), most hits filed as activators; actives 8.7% (n = 1,300); AID 1963319;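 also: signal reports ligand binding via conformational change of the enzyme rather than luciferase catalysis; % of control where 0% means no effect; nearly all actives have a fitted effect of over 55% in size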
# FLuc inh-2 = inhibitors of firefly luciferase enzymatic activity. purified FLuc-C-HiBiT enzyme, luciferin luminescence. AID 1963320. actives 42% (n = 1,300). Potency, µM (top dose mostly 32.7 µM), for the others: at the top dose activity change, negative = inhibition, actives largely listed as inhibitors. shares compounds with FLuc inh-1; also: % is scaled to controls: 0 for no effect and ±100 for the full control effect; nearly all actives have a fitted effect of over 70% in size
# The depositor's hits bear a star; i = inactive; ? = inconclusive; / = not tested or not shown; [ ] = remark or other dose. A selection: hits, their analogues and other compounds. The true share with any hit is near 11%. Unless noted, calls follow the shape of the dose curve; as a rule, active = well fitted curve in the direction sought with a large enough effect; inconclusive = small, poorly fitted or top-dose-only effect, or another doubt; inactive = no such curve, though single readings can be large; an effect the other way counts as inactive or inconclusive. Potency is read from the fitted curve at half-maximal effect.
SMILES,NPR1 antag,3T3 cytotox,HEK293 tox,FLuc inh-1,FLuc SDR -ATP,FLuc SDR ATP,FLuc inh-2
Cn1nc(-c2ccc3c(c2)OCCO3)nc1N1CCCCC1,?,?,-3.9%,3.98µM*,?,?,9.89µM*
N[C@@H]1CCN(C(=O)c2ccccc2OC(F)(F)C(F)F)C[C@H]1O,-1.5%,-3.2%,-29.8%,i,/,/,/
COc1ccc(Nc2nc(-c3ccccc3F)no2)cc1OC,?,?,?,2.24µM*,30.0%,?,3.51µM*
Cc1cc(C)cc(C(=O)N2CCC(n3cnnc3-c3ccccc3)CC2)c1,-2.7%,i,9.1%,i,/,/,/
Cc1ccc(NC(=O)N2Cc3[nH]cnc3C[C@H]2c2nc(-c3cccc([N+](=O)[O-])c3)no2)cc1,-21.1%,?,?,i,/,/,/
CCNC(=O)N1CC(C(=O)N2CCCC(C(=O)OCC)C2)CC(c2ccc(F)c(C)c2)C1 (centres undefined),-1.7%,?,-26.6%,i,/,/,/
Fc1ccc(Cc2cn3cc(-c4ccc(Cl)cc4)nc3s2)cc1,/,/,/,/,16.3%,14.1%,?
O=C(Nc1ccc(-c2nc3ccccc3s2)c(O)c1)c1ccccc1,/,/,/,/,13.6%,10.8%,-2.2%
Cc1ccc(C)c(N2CCN(C(=O)C3CCN(c4nc(-c5ccc(C(C)C)cc5)no4)CC3)CC2)c1,/,/,/,/,21.9%,?,?
COc1ccc(CCNC(=O)C2CCCN(c3nc4c(C)cc(C)cc4s3)C2)cc1OC (centres undefined),/,/,/,/,17.4%,19.7%,?
COCC1CN(Cc2ccc(C(F)(F)F)cc2)CC12CCNCC2 (centres undefined),0.7%,?,?,i,/,/,/
c1ccc(COC2CCN(c3nccc(-c4cccnc4)n3)CC2)nc1,0.8%,?,?,i,/,/,/
O=C(Cc1ccc(F)cc1)N1CCc2nc(C3CC3)nc(-c3ccc(O)cc3)c2CC1,/,-27.7%,?,/,/,/,/
O=C(Cc1cccc(Cl)c1)N1CCn2c(nnc2-c2ccccc2)C1,-24.5%,?,-21.4%,2.82µM*,13.7%,18.6%,?
COc1ccc(-c2cc3c(=O)n(CCNC(=O)c4c(F)cccc4F)ccn3n2)cc1,-20.7%,-26.3%,-27.9%,3.98µM*,?,?,4.95µM*
Cc1cccc(-c2nc3cc4c(cc3cc2CN2CCC[C@H]2C(N)=O)OCO4)c1,3.6%,?,?,i,/,/,/
CCOc1ccc(-c2cc(CCCC(=O)NCCc3ccc(OCC)c(OCC)c3)no2)cc1,/,/,/,/,12.9%,?,3.51µM*
O=C(NCc1ccco1)C1CCN(C(=O)c2ncn3c2COC(c2ccccc2)C3)CC1 (centres undefined),-20.7%,0.4%,0.6%,5.01µM*,15.3%,2.48µM*,2.48µM*
CN(Cc1cc(-c2cccs2)n[nH]1)C[C@@H]1CCCN2CCCC[C@H]12,2.2%,2.5%,-16.5%,i,/,/,/
CCN1c2cc(C(=O)N3CCN(c4cccc(C)c4)CC3)ccc2C(=O)N2CCCCC21 (centres undefined),-1.0%,?,?,i,/,/,/
CC(=O)NCCC1CCN(C(=O)Nc2ccc(C)cc2)CC1,-21.1%,3.3%,9.7%,8.91µM*,?,?,?
O=C(Nc1ccccc1C(=O)O)c1cccc(S(=O)(=O)N2CCCC2)c1,/,/,/,/,17.3%,12.7%,?
Nc1nc(N2CCC3(CC2)NC(=O)CC3C(=O)O)c2[nH]cnc2n1 (centres undefined),1.7%,-3.4%,i,i,12.9%,9.4%,3.9%
Cc1ccsc1C(=O)N1CCC2(CC1)OC(=NCCc1ccccc1)NC2=O,/,-24.5%,-19.7%,/,/,/,/
Cc1cc(C)cc(N2CCN(c3cc(C4CC(O)C4)nc(C)n3)CC2=O)c1 (centres undefined),4.9%,-1.7%,-12.3%,i,/,/,/
SMILES,NPR1 antag,3T3 cytotox,HEK293 tox,FLuc inh-1,FLuc SDR -ATP,FLuc SDR ATP,FLuc inh-2
Cc1cc(C)c(CNC(=O)c2cc(-c3ccccc3O)cc3c2OCCN3C(C)C)c(=O)[nH]1,-12.0%,?,?,i,/,/,/
O=C(Nc1ccccc1)C1CCN(C(=O)c2ncn3c2COC(c2ccc(F)cc2)C3)CC1 (centres undefined),-7.3%,-1.9%,4.4%,?,/,/,/
CC(C)Oc1cccc(-c2cccc(COc3cnc4c(ccn4CC(=O)O)c3)c2)c1,3.7%[70.6 µM],-22.6%[138 µM],?,11.2µM*,7.1%[49.3 µM],4.8%[49.3 µM],18µM*
Cc1ccc(-c2cc3c(=O)n(CCNC(=O)c4cccc5[nH]ccc45)ccn3n2)cc1C,-15.5%,31.6µM*,35.5µM*,5.62µM*,22.9%,15.2%,7.85µM*
COC(=O)CNC(=O)c1cc(-c2ccccc2OC)c2cccn2n1,/,3.0%,-24.1%,/,/,/,/
Cc1ccccc1-c1cccc(COc2cnc3c(ccn3CC(=O)O)c2)c1,/,/,/,/,8.6%[49.3 µM],6.0%[49.3 µM],?
CCCNc1cc(N2CCC(CCC(=O)Nc3ccc4c(c3)OCCO4)CC2)ncn1,?,-19.1%,-25.6%,11.2µM*,27.7%,?,9.89µM*
Cc1ccc(C(=O)O)cc1Nc1nc2ccccc2n2nnnc12,/,/,/,/,12.6%,11.2%,?
Cc1ccc(NC(=O)N2CCC3(CCNC(=O)CC3)CC2)cc1F,3.0%,?,11.4%,i,/,/,/
CCOC(=O)[C@H]1C[C@]2(CCCCNC2=O)N(C(=O)COc2ccccc2)[C@H]1c1ccccc1,/,?,-18.7%,/,/,/,/
CNC(=O)c1cc(C2CC2)nc2c1c(C1CCN(C(=O)C3CC3)C1)nn2C (centres undefined),/,-20.9%,0.0%,/,/,/,/
Nc1nc2c([nH]c(=O)n2C2OC(CO)C(O)C2O)c(=O)[nH]1 (centres undefined),/,/,/,/,14.3%,8.3%,0.5%
CCOCC(=O)N1c2ccccc2CC1c1noc(C(C)C)n1 (centres undefined),?,?,?,7.08µM*,17.4%,17.2%,?
CN1CCCCC(CC(=O)N2CCN(c3ccc(F)cc3)CC2)C1=O (centres undefined),/,-3.9%,3.1%,/,/,/,/
Cc1ccc(NC(=O)C2CCN(c3nc(-c4ccc(C(C)C)cc4)no3)CC2)c(Cl)c1,/,/,/,/,17.9%,?,?
COc1ccc(-c2nc3ccccc3s2)cc1NC(=O)c1cccc([N+](=O)[O-])c1C,/,/,/,/,14.6%,14.1%,6.24µM*
CC(Oc1ccccc1F)C(=O)Nc1ccc(-c2nc3ccccc3s2)cc1 (centres undefined),/,/,/,/,16.0%,10.8%,?
CC(C)NC(=O)c1ccc2oc(-c3ccncc3)nc2c1,/,-29.9%[138 µM],?,/,/,/,/
CC(C)N1CCC[C@H]1c1nc(-c2ccc(N3CCN(C)CC3)nc2)no1,5.1%[70.6 µM],-0.7%[138 µM],-13.4%[172 µM],i,/,/,/
COc1ccc(-c2nc3ccccc3s2)cc1NC(=O)c1cc2ccccc2o1,/,/,/,/,7.3%,6.6%,-4.4%
O=C(c1ccccc1F)N1CCN(c2cc(-c3ccc(F)cc3)[nH]n2)CC1,?,?,?,i,/,/,/
O=C(CC1CCCC1)Nc1cnc(-c2cccnc2)nc1,-14.4%,-5.6%,1.8%,?,/,/,/

# Screening results deposited in PubChem BioAssay by National Center for Advancing Translational Sciences (NCATS).
